In ChEMBL document CHEMBL4513216, “Probing the Open Global Health Chemical Diversity Library for Multistage-Active Starting Points for Next-Generation Antimalarials” (ACS Infect Dis, 2020) one finds INHIBITION data, which are given here for 108 molecules.

Hit rate of the full screen: of about 69,000 compounds, about 8,600 (12%) showed an effect of 50% or more. The list comes from a sample in which strong results are over-represented; it also holds similar structures and randomly drawn compounds.

In this test the test system is Plasmodium berghei. As to the kind of experiment: Screen against P. berghei liver stage (PbLuc), transformed with Luciferase, at 10uM. The format is functional, HepG2. Particulars: tested at 10 uM.
`Cn1ncc2c(=O)[nH]c(CN3CCCC3c3cccc(F)c3)nc21` (stereo not drawn): the INHIBITION is on record as -29.9%.
The figure for `Cc1nc2c(c(=O)[nH]1)CCN(C(=O)c1[nH]nc3c1CC(C)CC3)C2` (stereo not drawn) is 15.2%.
The figure for `CN(C)Cc1nnn2c1CN(Cc1cccnc1)CCC2` is -21.1%; for `CC(C)c1nn(C)cc1CNCc1ccnc(N(C)C)c1` it is 23.7%; for `COc1ccc(CNC(=O)NCC(=O)NC2CC2)c(C(F)(F)F)c1` it is 26.6%.
With `c1ccc(-c2nc(CCNCc3cccnc3)co2)cc1` the figure was 45.3%; with `COCC(NC(=O)c1cc[nH]n1)c1cccc(C(F)(F)F)c1` (stereo not drawn), 42.6%.
Consider `Cc1cc(C)n(CC2CCCN2C(=O)CCc2ccco2)n1` (stereo not drawn), for which the INHIBITION stood at 27.25%.
The figure for `c1cncc(N2CCC(c3ccncc3)CC2)c1` is 26.221%; for `CN1CCN(c2ncc(-c3cnccn3)c([C@H]3CCCO3)n2)CC1` it is 14.7%; for `Cc1cccc(-c2noc(CN3CCn4c(nnc4C4CC4)C3)n2)c1` it is -14.8%.
Turning to `CNC(=O)c1sccc1N(C)S(=O)(=O)c1ccc(Cl)cc1`, the INHIBITION was 84.7%.
Regarding `Cc1noc(C)c1CN1C[C@H](OCC2CC2)[C@H]2OCCC[C@H]21`, the INHIBITION amounted to -1.64%.
With `CCCC(=O)NCCc1nc(N(C)C)ncc1-c1ccncc1` the figure was 1.2%; with `Cc1ccnn1CCNC(=O)C1CCN(S(=O)(=O)c2ccc(F)cc2)C1` (stereo not drawn), 41.2%; with `CCOCC1CN(Cc2cnn(C)c2)Cc2nn(CC3CC3)cc21` (stereo not drawn), 67.2%.
On to `COC(=O)CCN(C)C(=O)c1ccc(-c2cscn2)cc1`, for which the INHIBITION came to 67.3%.
With `Cc1nc(CCNC(=O)NC2CCCN(c3ncccn3)C2)cs1` (stereo not drawn) the figure was 8.03%; with `COc1cccc(OC)c1-c1c[nH]c(C)n1`, 1.56%.
The figure for `O=C(C1CCCC1)N1CCC(Nc2ccncn2)CC1` is 49.9%; for `Cc1ccc(S(=O)(=O)NCc2cccc(C(=O)N3CCCC3)c2)cc1F` it is -51.5%.
With `O=S(=O)(C1CC1)N1CCC2(CN(c3ncccn3)C2)C1` the figure was 54.8%.
As to `Cc1cnc(N)c(C(=O)C2CCN(C(=O)c3cnc(C)nc3C)CC2)c1`, the INHIBITION was -2.11%.
With `Cc1ccnn1CCC(=O)N1C[C@@H](O)[C@H](Oc2cccc(F)c2)C1` the figure was 9.93%; with `O=C(c1ccsc1)N1CCC(Nc2cccnn2)CC1`, -85%; with `CCCc1cc(N2CCCC2Cn2cc(C)cn2)n2ncnc2n1` (stereo not drawn), -60.9%.
Consider `Cc1ccc(-c2ccnc(NCC3(N(C)C)CCOCC3)n2)c(C)n1`, for which the INHIBITION is reported as 19.2%.
With `COCc1cnc2n1CCN(Cc1cccnc1)C2C` (stereo not drawn) the figure was -0.182%; with `CC(=O)N1CCCN(Cc2csc(-c3ncccn3)n2)CC1`, 30.8%.
The figure for `Cc1cc(N2CCCCC2)c(C#N)c(C)n1` is 25.2%; for `COc1ccc(Br)c(NC(=O)NCc2ncnn2C)c1` it is 13.8%.
As to `Cc1ccc(C(=O)NCc2cccnc2N(C)C)s1`, the INHIBITION is -85%.
The figure for `COc1cccc(CNc2nnc(C(C)(C)C)o2)c1OC` is 7.22%.
With `CC(C)COC(=O)N1CC(=O)N(Cc2ccco2)CC(O)C1` (stereo not drawn) the figure was 47.2%; with `CC(C)(C)CC(=O)NCC(=O)Nc1ccn(Cc2cccnc2)n1`, 21.6%; with `Cc1cc(NC(=O)NCCO)nn1-c1ccc(Cl)cc1Cl`, 60.5%.
The figure for `Cc1ccc2c(n1)N(CC(C)C)CCN(C(=O)Cc1ccccn1)C2` is 2.41%.
For `c1nc(CCC2CCCCN2)cc(N2CCCC2)n1` (stereo not drawn), the INHIBITION is given as 32.8%.
As for `CC(C)c1nc(CNc2ccc(CNS(C)(=O)=O)cc2)cs1`, the INHIBITION is -72.8%.
With `O=c1c(NCCNCCO)c(N2CCN(Cc3ccccc3)CC2)c1=O` the figure was 28.3%.
`COc1ccc(N2CCC(N(C)C(C)C(=O)N(C)C)CC2)cc1` (stereo not drawn): the INHIBITION was determined as 45.3%.
The figure for `Cc1noc(C)c1C(=O)N1C[C@@H]2COC[C@]2(COc2ccccn2)C1` is 18.5%; for `CSCCC(=O)N1CCCC(n2ccnc2)C1` (stereo not drawn) it is -6.14%.
With `O=C(NC1CCN(c2ccc(-c3ccccc3F)nn2)C1)c1ccc[nH]1` (stereo not drawn) the figure was 12.4%.
With `Cc1ccc(CN2CCc3nnc(CN4CCCC4=O)n3CC2)s1` the figure was 37.1%; with `COc1cccc2c1OCC(NCCc1cnn(-c3ccccc3)c1)C2` (stereo not drawn), 77.6%.
Turning to `O=C(c1ccsc1)N1CCc2ncc(Cn3cncn3)n2CC1`, the INHIBITION was determined as 62.5%.
The figure for `CCn1ncc2c1C(COC)CN(Cc1ccc(F)cc1)C2` (stereo not drawn) is -2.35%.
The figure for `Cn1cnc2c1CCN(CCCS(=O)(=O)c1ccccc1)C2` is -1.14%.
For the molecule `CCN(Cc1noc(CC(C)C)n1)Cc1ccccc1C`, the INHIBITION is 42.4%.
With `CCc1noc(CNC2CCCN(Cc3noc(C4CC4)n3)C2)n1` (stereo not drawn) the figure was -6.14%; with `CCOc1ccc(N2CCCN=C2NC(=O)c2ccccc2C)cc1`, -11.5%; with `COc1ccc(CN2CCC3(CCCN(c4ncc(F)cn4)C3)C2)cc1` (stereo not drawn), 74.2%.
In the case of `Cc1cc(N2CCN(C(=O)c3cnn(C(C)C)c3)CC2)cc(C)n1`, the INHIBITION came out at 3%.
With `CO[C@@H]1CCN(C(=O)c2ccccn2)[C@H]1Cc1ccccc1`, the INHIBITION is -15.1%.
Regarding `Cc1cnn(CC2CN(CC(=O)Nc3cc(C)no3)CCO2)c1` (stereo not drawn), the INHIBITION was -103.725%.
On to `Cc1csc(CN2C[C@@H]3CN(CC4CCOCC4)CCO[C@@H]3C2)n1`, for which the INHIBITION is recorded as 47.5%.
With `CC(C)c1ccc(NC(=O)Cn2cc(I)cn2)cc1` the figure was 82.2%; with `CC1CCc2n[nH]c(C(=O)N3CCc4c(nc(N(C)C)[nH]c4=O)C3)c2C1` (stereo not drawn), 16.3%.
In the case of `Cc1cc(CN(C)C2CCN(c3cccc(-c4cscn4)c3)CC2)on1`, the INHIBITION is 44.8%.
In the case of `COCCOCC(C)NC(=O)COc1nn(C)c2nc(C)cc(C)c12` (stereo not drawn), the INHIBITION was 9.63%.
With `COC(=O)C1CCN(C(=O)Cn2nc(C)nc2-c2ccccc2)CC1` the figure was -3.48%; with `CC(C)C(=O)N1CCN(c2ncnc3cc4c(cc23)OCCO4)CC1`, 2.69%; with `Cc1cc(C)cc(CN2CCN(Cc3cc(C#N)n(C)c3)CC2=O)c1`, 11.8%.
With `COCC(=O)N1CCN(c2cc(C)nc(C3CCCN3C(C)=O)c2)CC1` (stereo not drawn) the figure was 32.3%; with `O=C(O)[C@H]1C[C@@H](C(=O)NCc2ccncc2)CN(Cc2ccccc2)C1`, 17.2%.
For `Fc1ccc(NCc2ccncc2)c(OC(F)F)c1`, the INHIBITION was 73.2%.
In the case of `CC(C)NC(=O)NC[C@H]1OC[C@@H](NCc2cccs2)[C@@H]1O`, the INHIBITION was -13.4%.
The figure for `CSc1ccsc1C(=O)N1CCN(CC(C)(C)O)CC1` is 25.3%; for `Nc1ncccc1C(=O)NCc1cccc(Cl)c1` it is 69.8%; for `COC(=O)CN1CCC(C(F)(F)F)CC1` it is -8.9%.
With `O=C(c1ccc(N2CCOCC2)cc1)N1CCCC(n2ccnc2)C1` (stereo not drawn) the figure was 41.415%; with `O=C1CC2(CCN(CCO)C2)CN1c1cccc(F)c1` (stereo not drawn), -9.02%.
With `Cc1nc(N(C)C)nc2c1COCC21CCN(C(=O)NCC(C)C)C1` (stereo not drawn) the figure was -43.8%; with `CC1CN(c2ncnc3c2cnn3C)CCN1c1nccs1` (stereo not drawn), 5.91%.
As to `O=C1CC2(CCCNC2)C(=O)N1Cc1cccc(Cl)c1` (stereo not drawn), the INHIBITION stood at -4.82%.
Take `Cc1ccc(C(=O)N2CC[C@@]3(O)CCN(C(=O)N(C)C)C[C@H]3C2)cc1Cl`: the INHIBITION came out at 62.8%.
For `O=c1[nH]c2c(c(=O)n1C1CCCCC1)CCC2Nc1ccccn1` (stereo not drawn), the INHIBITION is recorded as 24.2%.
On to `CC(C)Cc1nnc(NCc2ccsc2)o1`, for which the INHIBITION was -54.5%.
As to `CC(C)c1ccc(C(C)N2CCCN(C(N)=O)CC2)cc1` (stereo not drawn), the INHIBITION is reported as -18.7%.
With `O=C(NCC(F)(F)F)c1ccc(-n2cccn2)nn1` the figure was -27.8%; with `Cc1ncsc1CNC(=O)N(CCCO)C1CCc2ccccc21` (stereo not drawn), -7.35%; with `Cc1cccc(C)c1OCCNC(=O)NC(C)c1nncn1C` (stereo not drawn), 50.4%.
With `Cc1ccccc1-n1cc(C2=CCN(CCn3cc[nH]c3=O)CC2)cn1` the figure was 69.4%.
Regarding `CC(C)N(C)Cc1cnc2n1CCN(Cc1cccc(F)c1)C2`, the INHIBITION turned out to be -22.1%.
In the case of `COc1ccccc1OCCc1cc(C2CCNC2)n[nH]1` (stereo not drawn), the INHIBITION is 41.2%.
The figure for `COCC(=O)N1CCC(O)(CN2CCN(c3ccccc3)CC2)C1` (stereo not drawn) is 39.7%; for `Cc1oc(C(=O)Nc2cccc(Cl)c2C)cc1S(N)(=O)=O` it is -74.6%; for `Cc1nc(N[C@H]2COC[C@@H]2N2CCCCC2)c2c(C)nn(C)c2n1` it is 24.8%.
The figure for `CCS(=O)(=O)N1CCCCC1c1nc(C)no1` (stereo not drawn) is 20.1%; for `C=Cn1ncc(CN2C[C@@H]3CCCN3C[C@H]2Cc2ccccc2)c1C` it is 51.5%; for `Cc1ccc(N2CCN(C(=O)C3CN(C)C(=O)N3)CC2=O)cc1` (stereo not drawn) it is 17.8%.
With `Cc1cc(CNC(=O)N2CCc3ccccc3C2CO)c(C)o1` (stereo not drawn) the figure was 2.43%; with `Cc1nc[nH]c1C(=O)N1CCCC2(C1)C(=O)N(C)c1ccccc12` (stereo not drawn), 9.57%; with `C=C(Cl)CN1CCC(C(=O)c2cc(F)ccc2F)CC1`, 17.8%.
Regarding `O=C(c1cccc2ncccc12)N1CCCC(n2ccnc2)C1` (stereo not drawn), the INHIBITION was 27.72%.
The figure for `CN(C)C(=O)NC1COC2(CCN(Cc3ccc(Cl)c(F)c3)CC2)C1` (stereo not drawn) is 39.2%; for `Cc1oc(C)c(C(=O)NCc2ccccc2CN(C)C)c1C` it is 25.55%; for `COc1cccc(-c2ncc(CN3C[C@H]4CC[C@@H](C3)N(C)C4=O)s2)c1` it is 78.9%.
As for `O=C(NC1CC1)N1C[C@H]2CN(Cc3cccc(F)c3)C(=O)[C@H]2C1`, the INHIBITION was 60.2%.
Consider `NC(=O)C1CCN(C(=O)NC(Cc2ccccc2)C(F)(F)F)CC1` (stereo not drawn), for which the INHIBITION was -82.2%.
The figure for `COC(=O)N1CCN(Cc2csc(-c3ncccn3)n2)CC1` is -42.5%; for `Fc1ccccc1CN1CCC(c2noc(-c3ccccn3)n2)CC1` it is -23.4%; for `CC(C)NC(=O)c1nnn(-c2cccc(C(F)(F)F)c2)c1C1CC1` it is 58.5%.
For `CCOCCCC(=O)NS(=O)(=O)c1ccc(C)s1`, the INHIBITION was 11.3%.
For the molecule `CC(C)(C)c1nnc(CN2CCN(CC(O)c3ccccc3)CC2)o1` (stereo not drawn), the INHIBITION was 58.2%.
The figure for `O=C1c2cccnc2OC(CN2CCOCC2)CN1C1CCC1` (stereo not drawn) is -10.3%.
For `Cc1cc(N2CCC(c3ncc[nH]3)CC2)c2ccccc2n1`, the INHIBITION came out at 41.6%.
